Sampled rows, rich in hits. Any-hit rate of the full collection: about 2.3%.
HIF-2a block: inhibitors of HIF-2a. 786-0 RCC cells HIF-2a reporter, luciferase luminescence, overnight. inhibition, % at 18.8 µM. 0.72% of 360,000 active. AID 624352;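 active = inhibition of the luminescence signal of 40% or more relative to plate controls, in a single-dose primary screen at 18.75 µM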
KKLEB cytotox: reduces viability of KKLEB cystic fibrosis airway cells; activity change (cytotoxicity), % at 5 µM; 0.36% of 360,000 active; KKLEB CF airway cells viability, ATPlite luminescence, overnight; stronger effect = lower value; cells stimulated with P. aeruginosa culture filtrate; AID 602141;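 active = corrected activity change at or below -50% at 5 µM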
CF NFkB inh: inhibitors of cystic fibrosis induced NF-kB | KKLEB NF-kB-GFP reporter, PAF-induced, GFP fluorescence overnight | inhibition, % at 5 µM | 0.86% of 360,000 active | AID 588850;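 active = at least 50% inhibition at 5 µM, scaled per plate between neutral and stimulator controls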;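 note: PAF is a Pseudomonas aeruginosa culture filtrate used as stimulus; plate controls were PAF-stimulated DMSO wells for no effect and unstimulated DMSO wells for full effect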
TWEAK-Fn14 inh: inhibitors of TWEAK-Fn14 interaction signaling. TWEAK-stimulated Fn14 reporter cells, luciferase luminescence, 8 h. inhibition, % at 10 µM. 2% of 360,000 active. AID 1159606; in the data active = inhibition above about 50%
hiPSC survival: enhancers of human iPSC single-cell survival; 0.044% of 360,000 active; hiPSC single-cell survival, ATPlite luminescence; 100% = ROCK inhibitor wells, 0% = DMSO; survival enhancement, % at 20 µM; in the data active = survival enhancement above about 18%;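 note: cells exposed to compounds for 16 hours before the ATP read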
LGR2 antag: blocks bursicon-induced cAMP signaling via Drosophila LGR2 | HEK293 LGR2, CRE-luciferase, bursicon-stimulated, 4 h | inhibition, % at 9.99 µM | 0.35% of 380,000 active | AID 720647;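 active = drop in luminescence signal, shown as inhibition above about 50% in the replicate tests, limit read from the data, passing the limit was not always enough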;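 note: agonist challenge used bursicon conditioned medium at about half maximal strength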
Mdm2 MdmX conf: confirmation of inhibitors of human Mdm2/MdmX interaction, set 2; shares compounds with HIF-2a block; SaOS-2 split-luciferase Mdm2/MdmX complementation, luminescence; inhibition, % at 8 µM; 99% of 740 active;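 active = mean inhibition of the luminescence signal across two replicates at or above 26 percent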
HIF-2a inh conf: confirmation of HIF-2a inhibitors. shares compounds with HIF-2a block. 786-0 RCC cells, HIF-2a luciferase reporter luminescence, overnight. inhibition, % at 18.8 µM. 56% of 1,800 active. AID 651580;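 active = mean inhibition across four replicates of at least 40 percent at the single tested concentration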
HIF-1a counter: HIF-1a inhibition counter-screen for HIF-2a hits. AID 651589. 72% of 1,800 active. MiaPaCa-2 HIF-1a luciferase reporter, desferoxamine, overnight. shares compounds with HIF-2a block. inhibition, % at 18.8 µM;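 active = mean inhibition of the reporter signal across four replicates at the single tested dose of 50% or more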
The depositor's hits bear a star; ? = inconclusive; nt = no result shown.

SMILES	HIF-2a block	KKLEB cytotox	CF NFkB inh	TWEAK-Fn14 inh	hiPSC survival	LGR2 antag	HIF-2a inh conf	HIF-1a counter	others
COc1cc(/C=C(/C#N)c2nc3ccccc3[nH]2)ccc1OCC(=O)Nc1ccccc1C(C)C	-11	5	0	4	0	nt	nt	nt	Mdm2 MdmX conf=101*
O=C1C=C(c2ccccc2)C(=O)N1Nc1ccccc1	77*	19	45	-1	-1	nt	56*	30
C[C@@H]1CN([C@@H](C)CO)S(=O)(=O)c2ccc(C#CC3CCCCC3)cc2O[C@H]1CN(C)C	nt	nt	nt	nt	nt	8	nt	nt
O=C(NC1CCCCC1)C(c1cccnc1)N(C(=O)CCl)c1ccccc1Cl (stereo not drawn)	30	-8	10	62*	-3	13	nt	nt	Mdm2 MdmX conf=103*
CC(=O)c1c(C)[nH]c(C(=O)Nc2ccc(C)cn2)c1C	46*	5	-25	95*	-5	nt	60*	56*
COc1ccc(NC(=O)CN(C)C(=O)C2(c3ccccc3)CCCC2)cc1	51*	5	-108	22	0	18	32	15
CCOC(=O)CC(S(=O)(=O)c1ccccc1)S(=O)(=O)c1ccccc1	76*	-90*	87*	28	-1	23	11	1
Cc1cc(C)nc(NC(=O)/C=C/c2cccs2)c1	-322	-3	-9	-2	-1	-97	nt	nt
O=C(C[C@@H]1C[C@H]2c3cc(NS(=O)(=O)c4ccc(F)cc4)ccc3O[C@H]2[C@H](CO)O1)NCc1ccc(Cl)cc1	nt	nt	nt	nt	nt	3	nt	nt
N=c1nc(SCCC(=O)O)ss1	69*	1	-8	16	-3	nt	73*	46
COc1ccc(-c2cc(C(F)(F)F)nc(N3CCN(Cc4ccccc4)CC3)n2)cc1OC	16	-8	4	7	-2	nt	nt	nt
Oc1cc(O)cc(-c2cc3ccc(O)cc3o2)c1	40*	-15	-8	-53	-3	nt	23	11
CN(C)S(=O)(=O)c1cccc(NC(=O)CSc2cccc3cccnc23)c1	66*	2	-11	-18	0	11	75*	-15
CC[C@@]1(O)C(=O)OCc2c1cc1n(c2=O)Cc2cc3c(N)cccc3nc2-1	27	-23	76*	70*	-4	nt	nt	nt	Mdm2 MdmX conf=100*
Cc1c(C(=O)N2CCN(c3ccccn3)CC2)sc2ncnc(N3CCN(c4ccccc4)CC3)c12	13	-4	1	8	0	nt	nt	nt
O=[N+]([O-])c1c(Nc2ccccc2O)cc(N2CCOCC2)c2nonc12	51*	-14	-5	-29	0	-28	23	72*
Fc1ccc(-c2cn3ccccc3n2)cc1	-154	-17	-20	35	-1	-8	nt	nt
CN1C(=O)c2cc(NC(=O)c3ccc(F)cc3)ccc2OC[C@@H]2O[C@H](CC(=O)NCC3CC3)CC[C@@H]21	nt	nt	nt	nt	nt	-2	nt	nt
NNC(=O)c1cccc(COc2ccc3c(c2)CCC3)c1	68*	2	1	-15	-1	?	53*	-115
CN1/C(=C/C(=O)c2nc(S(C)(=O)=O)ncc2Cl)C(C)(C)c2ccccc21	91*	-47	95*	84*	-4	nt	nt	nt	Mdm2 MdmX conf=103*
COc1ccc(NC(=O)N(C)C[C@H]2Oc3ccc(NS(=O)(=O)c4ccc(Cl)cc4)cc3CC(=O)N([C@@H](C)CO)C[C@H]2C)cc1	nt	nt	nt	nt	nt	-10	nt	nt
Cc1cc(C)n(-c2nc(N(c3ccccc3)c3ccccc3)nc(-n3nc(C)cc3C)n2)n1	-27	-53*	64*	106*	-4	nt	nt	nt	Mdm2 MdmX conf=103*
O=S(=O)(/C(=C\c1ccc(C(F)(F)F)cc1)c1nc2ccccc2[nH]1)c1ccccc1	84*	-68*	86*	100*	-3	nt	98*	107*
